The values below come from PMC7862700, “An all-to-all approach to the identification of sequence-specific readers for epigenetic DNA modifications on cytosine”.

What all share (test): DAPPL (digital affinity profiling via proximity ligation, sequencing); 10 mM Tris-HCl pH 7.5, 50 mM NaCl, 1 mM DTT, 4% glycerol, room temperature, 30 min; GST-TFs on glutathione beads, 16-mer random dsDNA library, 0.1% formaldehyde crosslink after washing; high values mean tight binding
One assay has as its target T1, FEV (Homo sapiens, UniProt Q99581 1-238).
T1 sequence: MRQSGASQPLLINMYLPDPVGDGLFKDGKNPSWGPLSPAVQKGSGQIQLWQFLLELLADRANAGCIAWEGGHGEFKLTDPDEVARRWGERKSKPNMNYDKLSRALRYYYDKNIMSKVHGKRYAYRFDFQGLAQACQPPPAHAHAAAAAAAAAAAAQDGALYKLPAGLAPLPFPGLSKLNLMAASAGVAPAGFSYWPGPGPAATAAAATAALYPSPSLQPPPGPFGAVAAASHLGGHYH
Particulars: protein: recombinant; tags: N-terminal GST; dsDNA, one strand shown. In short, it runs like this: (§1)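 Beads coated with glutathione captured GST-fused human transcription factors that had been expressed in yeast, and the factors were then given DNA barcodes and pooled with a tag-only sample. The pools were incubated with 200 nmole of a random double-stranded 16-mer DNA library in Tris/NaCl/DTT/glycerol buffer for 30 min at room temperature, washed, crosslinked with 0.1% formaldehyde and proximity-ligated with BsaI/T4 ligase at 37 °C for 1 h. PCR amplification and Illumina NextSeq500 sequencing came last. Binding signal is each hexamer's read frequency for a factor divided by its frequency for the tag-only sample.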

The target of another assay is ETV5 (Homo sapiens, UniProt P41161 1-510). Particulars: protein: recombinant; tags: N-terminal GST; dsDNA, one strand shown. In short, it runs like this:
as §1

The target in a further assay is HSF1 (Homo sapiens, UniProt Q00613 1-529). Particulars: protein: recombinant; tags: N-terminal GST; chain copies: 3; dsDNA, one strand shown. The procedure, abridged: as §1
Chain of HSF1 (Q00613 whole entry): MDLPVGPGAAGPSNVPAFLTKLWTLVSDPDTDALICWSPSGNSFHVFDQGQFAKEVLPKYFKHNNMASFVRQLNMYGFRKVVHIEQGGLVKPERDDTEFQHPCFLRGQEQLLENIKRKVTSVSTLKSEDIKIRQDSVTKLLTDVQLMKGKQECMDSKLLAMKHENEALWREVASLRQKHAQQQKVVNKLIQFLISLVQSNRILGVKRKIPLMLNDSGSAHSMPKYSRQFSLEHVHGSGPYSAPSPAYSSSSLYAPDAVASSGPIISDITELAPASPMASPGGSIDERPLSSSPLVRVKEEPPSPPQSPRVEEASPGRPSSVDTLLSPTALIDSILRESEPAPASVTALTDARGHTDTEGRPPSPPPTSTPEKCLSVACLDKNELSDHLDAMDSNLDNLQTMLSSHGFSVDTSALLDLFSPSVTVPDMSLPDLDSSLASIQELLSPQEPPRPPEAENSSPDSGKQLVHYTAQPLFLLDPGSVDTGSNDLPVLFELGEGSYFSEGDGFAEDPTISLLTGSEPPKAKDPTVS
A further assay addresses T2, SPIC (Homo sapiens, UniProt Q8N5J4 1-248).
T2 sequence: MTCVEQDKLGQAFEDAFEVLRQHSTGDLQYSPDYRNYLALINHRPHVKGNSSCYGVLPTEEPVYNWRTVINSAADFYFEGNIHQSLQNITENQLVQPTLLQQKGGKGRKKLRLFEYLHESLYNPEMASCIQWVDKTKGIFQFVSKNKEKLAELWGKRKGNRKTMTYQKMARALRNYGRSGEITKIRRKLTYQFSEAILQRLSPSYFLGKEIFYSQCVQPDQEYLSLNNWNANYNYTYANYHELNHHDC
The following applies: protein: recombinant; tags: N-terminal GST; dsDNA, one strand shown. The procedure, abridged:
as §1

The target of the next assay is ELF4 (Homo sapiens, UniProt Q99607 1-663). Particulars: protein: recombinant; tags: N-terminal GST; dsDNA, one strand shown. In short, it runs like this:
as §1

The target of the next assay is T3, ELK4 (Homo sapiens, UniProt P28324-2 1-405).
T3 sequence: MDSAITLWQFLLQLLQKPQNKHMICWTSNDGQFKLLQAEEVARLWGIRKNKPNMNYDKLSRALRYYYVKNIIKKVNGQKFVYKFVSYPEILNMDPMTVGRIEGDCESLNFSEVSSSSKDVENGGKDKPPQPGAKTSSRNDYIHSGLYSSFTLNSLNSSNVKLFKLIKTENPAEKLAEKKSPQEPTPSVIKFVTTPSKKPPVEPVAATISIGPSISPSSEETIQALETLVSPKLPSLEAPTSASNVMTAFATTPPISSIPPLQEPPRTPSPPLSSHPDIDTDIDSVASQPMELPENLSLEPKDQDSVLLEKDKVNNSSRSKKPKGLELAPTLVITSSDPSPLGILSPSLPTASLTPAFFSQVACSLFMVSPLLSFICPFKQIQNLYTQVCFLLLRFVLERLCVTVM
Particulars: protein: recombinant; tags: N-terminal GST; dsDNA, one strand shown. In short, it runs like this: as §1

For another assay, the target named is T4, ETV2 (Homo sapiens, UniProt O00321 1-342).
T4 sequence: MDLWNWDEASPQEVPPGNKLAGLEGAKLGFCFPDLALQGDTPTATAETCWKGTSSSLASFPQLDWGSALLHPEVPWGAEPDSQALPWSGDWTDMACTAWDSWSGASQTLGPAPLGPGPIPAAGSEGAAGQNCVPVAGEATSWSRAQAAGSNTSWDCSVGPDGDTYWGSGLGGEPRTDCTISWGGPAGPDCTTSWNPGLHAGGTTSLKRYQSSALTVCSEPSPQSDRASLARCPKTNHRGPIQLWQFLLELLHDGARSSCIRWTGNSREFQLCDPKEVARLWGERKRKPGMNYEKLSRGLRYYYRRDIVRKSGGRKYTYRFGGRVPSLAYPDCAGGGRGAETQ
Particulars: protein: recombinant; tags: N-terminal GST; dsDNA, one strand shown. The procedure, abridged:
as §1

The next assay has as its target T5, ELF3 (Homo sapiens, UniProt P78545 1-371).
T5 sequence: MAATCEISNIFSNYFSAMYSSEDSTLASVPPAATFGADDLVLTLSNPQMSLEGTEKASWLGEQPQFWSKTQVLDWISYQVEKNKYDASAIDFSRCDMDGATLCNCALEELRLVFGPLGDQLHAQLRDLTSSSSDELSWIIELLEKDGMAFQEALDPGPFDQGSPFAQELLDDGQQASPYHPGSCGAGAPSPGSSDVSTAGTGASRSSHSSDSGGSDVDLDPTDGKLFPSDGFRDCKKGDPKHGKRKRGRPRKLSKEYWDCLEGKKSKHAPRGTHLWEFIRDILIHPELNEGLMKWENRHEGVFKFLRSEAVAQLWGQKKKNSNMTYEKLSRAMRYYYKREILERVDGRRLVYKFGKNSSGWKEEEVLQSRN
The following applies: protein: recombinant; tags: N-terminal GST; dsDNA, one strand shown. The procedure, abridged:
as §1

Another assay deals with CRX (Homo sapiens, UniProt O43186 1-299). Particulars: protein: recombinant; tags: N-terminal GST; dsDNA, one strand shown. The procedure, abridged: as §1
Chain of CRX (O43186 whole entry): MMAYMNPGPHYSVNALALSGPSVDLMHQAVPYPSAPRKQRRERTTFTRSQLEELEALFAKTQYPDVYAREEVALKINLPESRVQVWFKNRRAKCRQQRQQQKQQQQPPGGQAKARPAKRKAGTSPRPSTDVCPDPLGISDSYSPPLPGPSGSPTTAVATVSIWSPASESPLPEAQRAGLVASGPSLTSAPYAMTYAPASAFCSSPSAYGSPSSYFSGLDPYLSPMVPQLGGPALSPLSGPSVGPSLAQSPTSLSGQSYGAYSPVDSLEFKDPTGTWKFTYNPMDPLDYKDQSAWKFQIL
The next assay concerns the target ETV1 (Homo sapiens, UniProt P50549 1-477). The following applies: protein: recombinant; tags: N-terminal GST; dsDNA, one strand shown. In short, it runs like this:
as §1

Chain of ETV1 (P50549 whole entry): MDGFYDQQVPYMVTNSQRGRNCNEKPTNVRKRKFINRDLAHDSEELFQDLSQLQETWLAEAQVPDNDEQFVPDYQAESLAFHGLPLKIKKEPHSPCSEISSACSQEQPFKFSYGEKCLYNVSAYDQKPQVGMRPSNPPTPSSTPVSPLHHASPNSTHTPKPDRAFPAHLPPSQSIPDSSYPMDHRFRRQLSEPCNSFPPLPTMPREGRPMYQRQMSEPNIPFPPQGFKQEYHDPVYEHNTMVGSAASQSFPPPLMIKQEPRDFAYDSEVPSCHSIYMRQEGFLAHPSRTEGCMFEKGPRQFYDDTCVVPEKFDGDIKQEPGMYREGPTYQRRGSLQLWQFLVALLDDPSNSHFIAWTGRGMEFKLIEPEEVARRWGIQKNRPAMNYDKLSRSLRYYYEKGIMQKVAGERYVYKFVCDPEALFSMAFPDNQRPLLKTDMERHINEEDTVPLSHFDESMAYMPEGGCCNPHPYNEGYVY
Chain of ETV5 (P41161 whole entry): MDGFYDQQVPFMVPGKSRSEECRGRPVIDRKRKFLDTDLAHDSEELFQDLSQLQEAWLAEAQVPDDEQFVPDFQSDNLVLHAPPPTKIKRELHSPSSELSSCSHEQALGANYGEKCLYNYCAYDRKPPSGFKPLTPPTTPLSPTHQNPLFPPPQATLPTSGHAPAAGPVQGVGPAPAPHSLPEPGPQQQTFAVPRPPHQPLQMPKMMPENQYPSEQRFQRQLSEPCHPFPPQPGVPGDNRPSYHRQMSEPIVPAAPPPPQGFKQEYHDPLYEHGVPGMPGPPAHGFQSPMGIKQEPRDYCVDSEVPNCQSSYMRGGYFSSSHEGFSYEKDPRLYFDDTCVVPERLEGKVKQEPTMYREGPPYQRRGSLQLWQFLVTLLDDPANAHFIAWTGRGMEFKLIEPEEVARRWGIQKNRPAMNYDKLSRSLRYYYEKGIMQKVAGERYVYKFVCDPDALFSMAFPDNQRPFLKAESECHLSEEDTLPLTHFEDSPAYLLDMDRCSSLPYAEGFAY
Chain of ELF4 (Q99607 whole entry): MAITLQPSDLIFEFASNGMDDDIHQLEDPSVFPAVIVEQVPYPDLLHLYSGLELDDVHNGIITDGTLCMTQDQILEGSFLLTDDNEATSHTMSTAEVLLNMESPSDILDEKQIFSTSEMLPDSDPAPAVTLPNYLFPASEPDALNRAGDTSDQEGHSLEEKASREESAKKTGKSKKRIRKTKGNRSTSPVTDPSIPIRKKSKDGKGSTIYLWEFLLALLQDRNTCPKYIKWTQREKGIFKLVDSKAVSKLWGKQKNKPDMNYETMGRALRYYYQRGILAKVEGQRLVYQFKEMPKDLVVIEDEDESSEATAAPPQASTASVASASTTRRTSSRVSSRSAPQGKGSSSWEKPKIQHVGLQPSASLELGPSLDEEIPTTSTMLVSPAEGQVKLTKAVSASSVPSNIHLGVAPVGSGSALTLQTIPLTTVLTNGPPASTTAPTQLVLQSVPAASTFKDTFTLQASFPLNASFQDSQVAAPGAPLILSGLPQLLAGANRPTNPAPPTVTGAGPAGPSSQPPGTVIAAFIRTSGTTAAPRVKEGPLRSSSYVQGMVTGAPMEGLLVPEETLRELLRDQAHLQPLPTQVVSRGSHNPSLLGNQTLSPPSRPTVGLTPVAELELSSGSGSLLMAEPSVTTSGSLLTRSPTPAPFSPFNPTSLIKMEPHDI

As to TCATCC, the binding signal with FEV is 1.4 fold enrichment (6-mer frequency, TF over GST control); with ETV5 it was 1.35 fold enrichment (6-mer frequency, TF over GST control); in the assay with HSF1, 1.38 fold enrichment (6-mer frequency, TF over GST control); with SPIC, 1.39 fold enrichment (6-mer frequency, TF over GST control); with ELF4, 1.36 fold enrichment (6-mer frequency, TF over GST control); in the assay with ELK4 it was 1.24 fold enrichment (6-mer frequency, TF over GST control). Also, the binding signal with ETV2 is 1.44 fold enrichment (6-mer frequency, TF over GST control); with ELF3, 1.49 fold enrichment (6-mer frequency, TF over GST control); with CRX, 1.65 fold enrichment (6-mer frequency, TF over GST control); in the assay with ETV1, 1.35 fold enrichment (6-mer frequency, TF over GST control).

Turning to TATATC, the binding signal with FEV is 1.58 fold enrichment (6-mer frequency, TF over GST control); with ETV5, 1.6 fold enrichment (6-mer frequency, TF over GST control); with HSF1, 1.33 fold enrichment (6-mer frequency, TF over GST control); with SPIC, 1.67 fold enrichment (6-mer frequency, TF over GST control); with ELF4, 1.58 fold enrichment (6-mer frequency, TF over GST control); with ELK4, 1.53 fold enrichment (6-mer frequency, TF over GST control). Further, the binding signal with ETV2 was 1.54 fold enrichment (6-mer frequency, TF over GST control); in the assay with ELF3 it was 1.36 fold enrichment (6-mer frequency, TF over GST control); in the assay with CRX, 1.67 fold enrichment (6-mer frequency, TF over GST control); in the assay with ETV1, 1.54 fold enrichment (6-mer frequency, TF over GST control).

Consider AAAGTA, for which the binding signal in the assay with FEV was 1.11 fold enrichment (6-mer frequency, TF over GST control); with ETV5, 1.09 fold enrichment (6-mer frequency, TF over GST control); in the assay with HSF1 it was 1.29 fold enrichment (6-mer frequency, TF over GST control); in the assay with SPIC, 1.04 fold enrichment (6-mer frequency, TF over GST control); with ELF4, 1.17 fold enrichment (6-mer frequency, TF over GST control); with ELK4, 1.13 fold enrichment (6-mer frequency, TF over GST control). Further, the binding signal with ETV2 was 1.11 fold enrichment (6-mer frequency, TF over GST control); with ELF3, 1.11 fold enrichment (6-mer frequency, TF over GST control); with CRX, 1.35 fold enrichment (6-mer frequency, TF over GST control); with ETV1, 1.18 fold enrichment (6-mer frequency, TF over GST control).

In the case of AAATTG, the binding signal is 1.22 fold enrichment (6-mer frequency, TF over GST control) in the assay with FEV; 1.26 fold enrichment (6-mer frequency, TF over GST control) with ETV5; 1.16 fold enrichment (6-mer frequency, TF over GST control) in the assay with HSF1; 1.16 fold enrichment (6-mer frequency, TF over GST control) with SPIC; 1.27 fold enrichment (6-mer frequency, TF over GST control) with ELF4; 1.2 fold enrichment (6-mer frequency, TF over GST control) with ELK4. Further, the binding signal with ETV2 was 1.21 fold enrichment (6-mer frequency, TF over GST control); in the assay with ELF3, 1.33 fold enrichment (6-mer frequency, TF over GST control); with CRX, 1.05 fold enrichment (6-mer frequency, TF over GST control); with ETV1, 1.21 fold enrichment (6-mer frequency, TF over GST control).

For the sequence AGCTTT, the binding signal with FEV is 1.08 fold enrichment (6-mer frequency, TF over GST control); in the assay with ETV5, 1.18 fold enrichment (6-mer frequency, TF over GST control); with HSF1, 1.43 fold enrichment (6-mer frequency, TF over GST control); with SPIC it was 1.03 fold enrichment (6-mer frequency, TF over GST control); with ELF4, 1.15 fold enrichment (6-mer frequency, TF over GST control); in the assay with ELK4 it was 1.28 fold enrichment (6-mer frequency, TF over GST control). Further, the binding signal with ETV2 is 1.23 fold enrichment (6-mer frequency, TF over GST control); with ELF3 it was 1.45 fold enrichment (6-mer frequency, TF over GST control); in the assay with CRX, 1.81 fold enrichment (6-mer frequency, TF over GST control); in the assay with ETV1, 1.1 fold enrichment (6-mer frequency, TF over GST control).

For CTCGAC, the binding signal with FEV was 1.41 fold enrichment (6-mer frequency, TF over GST control); in the assay with ETV5, 1.47 fold enrichment (6-mer frequency, TF over GST control); in the assay with HSF1, 1.77 fold enrichment (6-mer frequency, TF over GST control); in the assay with SPIC, 1.58 fold enrichment (6-mer frequency, TF over GST control); in the assay with ELF4 it was 1.58 fold enrichment (6-mer frequency, TF over GST control); in the assay with ELK4, 1.49 fold enrichment (6-mer frequency, TF over GST control). Moreover, the binding signal with ETV2 was 1.39 fold enrichment (6-mer frequency, TF over GST control); with ELF3, 1.31 fold enrichment (6-mer frequency, TF over GST control); in the assay with CRX, 1.32 fold enrichment (6-mer frequency, TF over GST control); in the assay with ETV1, 1.58 fold enrichment (6-mer frequency, TF over GST control).

On to AAGTCC, for which the binding signal is 1.34 fold enrichment (6-mer frequency, TF over GST control) in the assay with FEV; 1.28 fold enrichment (6-mer frequency, TF over GST control) in the assay with ETV5; 1.08 fold enrichment (6-mer frequency, TF over GST control) with HSF1; 1.3 fold enrichment (6-mer frequency, TF over GST control) in the assay with SPIC; 1.19 fold enrichment (6-mer frequency, TF over GST control) in the assay with ELF4; 1.25 fold enrichment (6-mer frequency, TF over GST control) in the assay with ELK4. Also, the binding signal in the assay with ETV2 was 1.19 fold enrichment (6-mer frequency, TF over GST control); in the assay with ELF3 it was 1.3 fold enrichment (6-mer frequency, TF over GST control); with CRX it was 1.19 fold enrichment (6-mer frequency, TF over GST control); with ETV1, 1.26 fold enrichment (6-mer frequency, TF over GST control).
